# Assay results reported in PubChem BioAssay (EPA / NIEHS).
# Inconclusive results are not listed. Activity calls are given as the source filed them. Rule for the calls, unless noted: active = hit-call score of the fitted dose curve at least 0.9, where 1 is the maximum; inconclusive = response in the unintended direction; inactive = score below 0.9.
# Experiments:
# [1] = biological target: Estrogen receptor (Homo sapiens) (UniProt P03372); experiment: OT_ERa_GFPERaERE_0120: Odyssey Thera (OT) 2-hour HeLa Transcription Induction Assay for Estrogen Receptor (AID 2283382)
# Estrogen receptor (Homo sapiens), sequence (P03372 whole entry, looked up): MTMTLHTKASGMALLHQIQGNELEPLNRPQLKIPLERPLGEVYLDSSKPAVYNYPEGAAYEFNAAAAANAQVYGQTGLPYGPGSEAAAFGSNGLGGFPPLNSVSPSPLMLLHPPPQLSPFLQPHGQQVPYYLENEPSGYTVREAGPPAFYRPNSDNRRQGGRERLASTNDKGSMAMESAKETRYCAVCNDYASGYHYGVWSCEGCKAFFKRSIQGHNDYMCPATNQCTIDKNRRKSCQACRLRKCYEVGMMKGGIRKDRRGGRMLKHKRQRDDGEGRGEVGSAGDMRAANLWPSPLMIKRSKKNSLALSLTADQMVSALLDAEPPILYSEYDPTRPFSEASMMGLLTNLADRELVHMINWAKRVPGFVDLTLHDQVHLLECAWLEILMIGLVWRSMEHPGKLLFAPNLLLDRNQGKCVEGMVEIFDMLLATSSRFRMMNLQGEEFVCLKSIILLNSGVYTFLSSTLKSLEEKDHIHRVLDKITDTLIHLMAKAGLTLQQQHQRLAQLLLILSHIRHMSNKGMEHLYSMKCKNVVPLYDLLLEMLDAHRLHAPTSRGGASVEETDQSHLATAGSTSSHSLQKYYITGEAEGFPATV
# Outline: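 Cells (human cervical HeLa) receive compound, incubate 2 hours, then are imaged for fluorescent reporter induction. Images are quantified by high content analysis, and activity is fitted as gain of signal against DMSO.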
# [2] = biological target: Retinoic acid receptor RXR-alpha (Homo sapiens) (UniProt P19793); experiment: OT_NURR1_NURR1RXRa_0480: Odyssey Thera (OT) 8-hour HEK293T Protein Complementation Assay for Nurr1/retinoid X receptor (RXR) (AID 2283385)
# Retinoic acid receptor RXR-alpha (Homo sapiens), sequence (P19793 whole entry, looked up, the tested form may be a part): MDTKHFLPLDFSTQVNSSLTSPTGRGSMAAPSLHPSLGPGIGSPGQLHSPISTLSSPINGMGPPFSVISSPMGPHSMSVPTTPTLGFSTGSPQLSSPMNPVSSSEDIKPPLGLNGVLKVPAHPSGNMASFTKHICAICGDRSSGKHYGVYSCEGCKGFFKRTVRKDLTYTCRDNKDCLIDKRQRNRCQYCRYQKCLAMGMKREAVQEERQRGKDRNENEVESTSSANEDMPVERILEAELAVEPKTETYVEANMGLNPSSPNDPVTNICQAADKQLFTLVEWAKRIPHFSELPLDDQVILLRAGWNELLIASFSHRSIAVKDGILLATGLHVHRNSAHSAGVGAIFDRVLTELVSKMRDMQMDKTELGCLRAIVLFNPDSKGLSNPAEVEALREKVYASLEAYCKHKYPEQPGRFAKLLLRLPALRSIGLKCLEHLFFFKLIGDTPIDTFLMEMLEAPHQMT
# Outline: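 Interaction of bait and prey reconstitutes a functional reporter, whose fluorescence was measured in HEK293T cells dosed with compound for 8 hours. Signal gain relative to DMSO defined the single endpoint.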
# [3] = biological target: Retinoic acid receptor RXR-alpha (Homo sapiens) (UniProt P19793); experiment: OT_NURR1_NURR1RXRa_1440: Odyssey Thera (OT) 24-hour HEK293T Protein Complementation Assay for Nurr1/retinoid X receptor (RXR) (AID 2283386)
# Outline: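 Steps: fragment-tagged Nurr1 and RXRα expressed in HEK293T; compounds added; after 24 h, complemented reporter quantified by fluorescence intensity; signal increase over DMSO fitted as the single endpoint.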
# [4] = biological target: Peroxisome proliferator-activated receptor gamma (Homo sapiens) (UniProt P37231); experiment: OT_PPARg_PPARgSRC1_0480: Odyssey Thera (OT) 8-hour Protein-Complementation Assay for Peroxisome Proliferator-activated Receptor Gamma / SRC-1 Co-activator (AID 2283387);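 note: nuclear to cytoplasmic split Venus YFP fluorescence ratio reporting PPARg SRC-1 interaction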
# Peroxisome proliferator-activated receptor gamma (Homo sapiens), sequence (P37231 whole entry, looked up, the tested form may be a part): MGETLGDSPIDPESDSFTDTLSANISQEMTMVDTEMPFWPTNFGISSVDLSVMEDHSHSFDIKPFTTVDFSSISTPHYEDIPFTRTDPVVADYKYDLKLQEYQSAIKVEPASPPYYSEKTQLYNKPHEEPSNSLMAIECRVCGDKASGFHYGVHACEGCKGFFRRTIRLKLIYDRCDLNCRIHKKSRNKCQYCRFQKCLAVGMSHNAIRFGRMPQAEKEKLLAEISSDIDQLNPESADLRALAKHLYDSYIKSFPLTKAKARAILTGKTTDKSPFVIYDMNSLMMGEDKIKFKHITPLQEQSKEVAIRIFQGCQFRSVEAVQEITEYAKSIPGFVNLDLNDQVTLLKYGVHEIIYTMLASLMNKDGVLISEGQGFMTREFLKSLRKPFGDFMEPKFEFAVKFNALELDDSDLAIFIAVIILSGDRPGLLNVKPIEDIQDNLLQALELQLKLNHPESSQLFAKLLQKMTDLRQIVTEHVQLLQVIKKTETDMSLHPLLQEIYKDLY
# Outline: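 Protein-fragment complementation in HEK293T: Venus YFP halves (residues 1-158, 159-239, mutated to IFP1/IFP2) fused to PPARg/SRC-1. 8 h exposure; N/C ratio at 488 nm; DMSO negative control.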
# [5] = biological target: Peroxisome proliferator-activated receptor gamma (Homo sapiens) (UniProt P37231); experiment: OT_PPARg_PPARgSRC1_1440: Odyssey Thera (OT) 24-hour Protein-Complementation Assay for Peroxisome Proliferator-activated Receptor Gamma/ SRC-1 Co-activator (AID 2283388);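 note: nuclear to cytoplasmic ratio of reconstituted Venus YFP fluorescence in fixed imaged cells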
# Outline: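 Cells carrying the PPARg/SRC-1 fragment-complementation reporter receive compound for 24 hours, are fixed and counterstained with Draq5, then imaged. Increased nuclear relative to cytoplasmic YFP fluorescence above DMSO baseline indicates binding activity.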
# [6] = read-out: Tumor necrosis factor receptor superfamily member 6 (Homo sapiens) (UniProt P25445); experiment: LTEA_HepaRG_FAS: Life Technologies and Expression Analysis (LTEA) Assay for Fas cell surface death receptor (FAS) using HepaRG (AID 2283447; active = hit-call score of the fitted dose curve at least 0.9, where 1 is the maximum; inactive = score below 0.9); settings: mRNA level, 48 h; actives raise or lower the signal
# Outline: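 Differentiated human HepaRG cells, pre-cultured 48 h, were exposed in duplicate for 48 h to 8-point half-log concentrations (top 100 uM, 0.5% DMSO) in serum-free induction medium; FAS mRNA measured by qRT-PCR, normalized to ACTB/GAPDH/POLR2A, bidirectional fit versus DMSO.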
# [7] = read-out: Fatty acid synthase (Homo sapiens) (UniProt P49327); experiment: LTEA_HepaRG_FASN: Life Technologies and Expression Analysis (LTEA) Assay for Fatty Acid Synthase (FASN) using HepaRG (AID 2283448; active = hit-call score of the fitted dose curve at least 0.9, where 1 is the maximum; inactive = score below 0.9); settings: mRNA level, 48 h; actives raise or lower the signal
# Outline: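 Cells were plated, cultured 48 h, switched to serum-free induction medium, then dosed in duplicate (max 100 uM, half-log dilutions, 0.5% DMSO) for 48 h. RNA was then isolated and FASN quantified by qRT-PCR.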
# [8] = read-out: Cyclin D2 (CCND2), CCND2 (gene 894); experiment: LTEA_HepaRG_CCND2: Life Technologies and Expression Analysis (LTEA) Assay for Cyclin D2 (CCND2) using HepaRG (AID 2283449; active = hit-call score of the fitted dose curve at least 0.9, where 1 is the maximum; inactive = score below 0.9;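 note: CCND2 transcript measured by TaqMan qRT-PCR and normalised to three housekeeping genes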); settings: mRNA level, 48 h; actives raise or lower the signal
# Outline: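 In this HepaRG study, an eight-point concentration series (max 100 uM, 0.5% DMSO) is applied for 48 h. CCND2 mRNA change is derived by qRT-PCR normalised to ACTB, GAPDH and POLR2A.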
# [9] = read-out: Cyclin Dependent Kinase Inhibitor 1A (CDKN1A), CDKN1A (gene 1026); experiment: LTEA_HepaRG_CDKN1A: Life Technologies and Expression Analysis (LTEA) Assay for Cyclin Dependent Kinase Inhibitor 1A (CDKN1A) using HepaRG (AID 2283450; active = hit-call score of the fitted dose curve at least 0.9, where 1 is the maximum; inactive = score below 0.9); settings: mRNA level, 48 h; actives raise or lower the signal
# Outline: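 Gain or loss of CDKN1A transcript is scored by bidirectional fitting against 0.5% DMSO vehicle. Human HepaRG cultures receive chemicals for 48 h across an 8-point series peaking at 100 uM; expression comes from qRT-PCR.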
# [10] = biological target: Estrogen receptor (Homo sapiens) (UniProt P03372); experiment: OT_ERa_GFPERaERE_0480: Odyssey Thera (OT) 8-hour HeLa Transcription Induction Assay for Estrogen Receptor (AID 2283381; active = hit-call score of the fitted dose curve at least 0.9, where 1 is the maximum; inactive = score below 0.9)
# Outline: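 Human cervical HeLa cells were treated for 8 hours, after which ERE-driven GFP induction was measured by fluorescence microscopy; increases over DMSO baseline defined activity.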
# [11] = CEETOX_H295R_OHPROG: CeeTox H295R High-throughput Steroidogenesis Assay for OH-Progesterone (OHPROG) (AID 2283435; active = hit-call score of the fitted dose curve at least 0.9, where 1 is the maximum; inactive = score below 0.9); settings: actives raise or lower the signal
# Outline: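 Steps: seed H295R cells and adhere overnight; stimulate with 10 uM forskolin for 48 h; replace with chemical-containing medium (0.1% DMSO) for 48 h; extract medium with MTBE; quantify 17alpha-hydroxyprogesterone by reverse-phase C18 HPLC-MS/MS against a 7-point curve.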
# [12] = CEETOX_H295R_ESTRONE: CeeTox H295R High-throughput Steroidogenesis Assay for Estrone (AID 2283441; active = hit-call score of the fitted dose curve at least 0.9, where 1 is the maximum; inactive = score below 0.9); settings: actives raise or lower the signal
# Outline: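 Estrone secreted into medium quantified by LC-MS/MS after dansyl chloride derivatization, following 48 h chemical exposure (0.1% DMSO final) of forskolin-prestimulated (10 uM, 48 h) H295R cells; gain or loss fitted against DMSO; MTT viability in same wells.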
# [13] = CEETOX_H295R_11DCORT: CeeTox H295R High-throughput Steroidogenesis Assay for 11-Deoxycortisol (11DCORT) (AID 2283432; active = hit-call score of the fitted dose curve at least 0.9, where 1 is the maximum; inactive = score below 0.9); settings: actives raise or lower the signal
# Outline: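 Adrenal carcinoma line H295R, run per OECD 456 with minor changes, was forskolin-stimulated (10 uM, 48 h) before a 48 h chemical exposure at 0.1% DMSO. Secreted 11-deoxycortisol was quantified by HPLC-MS/MS.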
# [14] = CEETOX_H295R_OHPREG: CeeTox H295R High-throughput Steroidogenesis Assay for OH-Pregnenolone (OHPREG) (AID 2283434; active = hit-call score of the fitted dose curve at least 0.9, where 1 is the maximum; inactive = score below 0.9); settings: actives raise or lower the signal
# Outline: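 Readout: HPLC-MS/MS of 17alpha-hydroxypregnenolone in medium after 48 h chemical exposure of H295R cells pretreated with forskolin. Values fitted bidirectionally relative to DMSO; chemicals reducing viability to 20–70% were retested after 10-fold dilution.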
# [15] = CEETOX_H295R_CORTIC: CeeTox H295R High-throughput Steroidogenesis Assay for Corticosterone (CORTIC) (AID 2283437; active = hit-call score of the fitted dose curve at least 0.9, where 1 is the maximum; inactive = score below 0.9;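 note: corticosterone secreted into medium quantified by mass spectrometry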); settings: actives raise or lower the signal
# Outline: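 Steps: seed H295R, adhere overnight; 10 uM forskolin 48 h; replace with chemical (0.1% DMSO) 48 h; extract medium with MTBE; quantify corticosterone by HPLC-MS/MS; score bidirectionally vs DMSO.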
# [16] = CEETOX_H295R_CORTISOL: CeeTox H295R High-throughput Steroidogenesis Assay for Cortisol (AID 2283438; active = hit-call score of the fitted dose curve at least 0.9, where 1 is the maximum; inactive = score below 0.9); settings: actives raise or lower the signal
# Outline: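 Cortisol synthesis by H295R cells is measured 48 h after chemical dosing, following a 48 h stimulation with 10 uM forskolin. Hormone is extracted and quantified by HPLC-MS/MS, and activity is fitted bidirectionally against the DMSO control.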
# [17] = CEETOX_H295R_DOC: CeeTox H295R High-throughput Steroidogenesis Assay for DOC (AID 2283439; active = hit-call score of the fitted dose curve at least 0.9, where 1 is the maximum; inactive = score below 0.9); settings: actives raise or lower the signal
# Outline: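 Steps: seed H295R, adhere overnight; 10 uM forskolin 48 h; replace with chemical medium (0.1% DMSO) 48 h; collect medium, MTBE extraction, HPLC-MS/MS for DOC. Viability then checked by MTT; cytotoxic chemicals diluted until viability ≥70%.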
# Fatty acid synthase (Homo sapiens), sequence (P49327 whole entry, looked up): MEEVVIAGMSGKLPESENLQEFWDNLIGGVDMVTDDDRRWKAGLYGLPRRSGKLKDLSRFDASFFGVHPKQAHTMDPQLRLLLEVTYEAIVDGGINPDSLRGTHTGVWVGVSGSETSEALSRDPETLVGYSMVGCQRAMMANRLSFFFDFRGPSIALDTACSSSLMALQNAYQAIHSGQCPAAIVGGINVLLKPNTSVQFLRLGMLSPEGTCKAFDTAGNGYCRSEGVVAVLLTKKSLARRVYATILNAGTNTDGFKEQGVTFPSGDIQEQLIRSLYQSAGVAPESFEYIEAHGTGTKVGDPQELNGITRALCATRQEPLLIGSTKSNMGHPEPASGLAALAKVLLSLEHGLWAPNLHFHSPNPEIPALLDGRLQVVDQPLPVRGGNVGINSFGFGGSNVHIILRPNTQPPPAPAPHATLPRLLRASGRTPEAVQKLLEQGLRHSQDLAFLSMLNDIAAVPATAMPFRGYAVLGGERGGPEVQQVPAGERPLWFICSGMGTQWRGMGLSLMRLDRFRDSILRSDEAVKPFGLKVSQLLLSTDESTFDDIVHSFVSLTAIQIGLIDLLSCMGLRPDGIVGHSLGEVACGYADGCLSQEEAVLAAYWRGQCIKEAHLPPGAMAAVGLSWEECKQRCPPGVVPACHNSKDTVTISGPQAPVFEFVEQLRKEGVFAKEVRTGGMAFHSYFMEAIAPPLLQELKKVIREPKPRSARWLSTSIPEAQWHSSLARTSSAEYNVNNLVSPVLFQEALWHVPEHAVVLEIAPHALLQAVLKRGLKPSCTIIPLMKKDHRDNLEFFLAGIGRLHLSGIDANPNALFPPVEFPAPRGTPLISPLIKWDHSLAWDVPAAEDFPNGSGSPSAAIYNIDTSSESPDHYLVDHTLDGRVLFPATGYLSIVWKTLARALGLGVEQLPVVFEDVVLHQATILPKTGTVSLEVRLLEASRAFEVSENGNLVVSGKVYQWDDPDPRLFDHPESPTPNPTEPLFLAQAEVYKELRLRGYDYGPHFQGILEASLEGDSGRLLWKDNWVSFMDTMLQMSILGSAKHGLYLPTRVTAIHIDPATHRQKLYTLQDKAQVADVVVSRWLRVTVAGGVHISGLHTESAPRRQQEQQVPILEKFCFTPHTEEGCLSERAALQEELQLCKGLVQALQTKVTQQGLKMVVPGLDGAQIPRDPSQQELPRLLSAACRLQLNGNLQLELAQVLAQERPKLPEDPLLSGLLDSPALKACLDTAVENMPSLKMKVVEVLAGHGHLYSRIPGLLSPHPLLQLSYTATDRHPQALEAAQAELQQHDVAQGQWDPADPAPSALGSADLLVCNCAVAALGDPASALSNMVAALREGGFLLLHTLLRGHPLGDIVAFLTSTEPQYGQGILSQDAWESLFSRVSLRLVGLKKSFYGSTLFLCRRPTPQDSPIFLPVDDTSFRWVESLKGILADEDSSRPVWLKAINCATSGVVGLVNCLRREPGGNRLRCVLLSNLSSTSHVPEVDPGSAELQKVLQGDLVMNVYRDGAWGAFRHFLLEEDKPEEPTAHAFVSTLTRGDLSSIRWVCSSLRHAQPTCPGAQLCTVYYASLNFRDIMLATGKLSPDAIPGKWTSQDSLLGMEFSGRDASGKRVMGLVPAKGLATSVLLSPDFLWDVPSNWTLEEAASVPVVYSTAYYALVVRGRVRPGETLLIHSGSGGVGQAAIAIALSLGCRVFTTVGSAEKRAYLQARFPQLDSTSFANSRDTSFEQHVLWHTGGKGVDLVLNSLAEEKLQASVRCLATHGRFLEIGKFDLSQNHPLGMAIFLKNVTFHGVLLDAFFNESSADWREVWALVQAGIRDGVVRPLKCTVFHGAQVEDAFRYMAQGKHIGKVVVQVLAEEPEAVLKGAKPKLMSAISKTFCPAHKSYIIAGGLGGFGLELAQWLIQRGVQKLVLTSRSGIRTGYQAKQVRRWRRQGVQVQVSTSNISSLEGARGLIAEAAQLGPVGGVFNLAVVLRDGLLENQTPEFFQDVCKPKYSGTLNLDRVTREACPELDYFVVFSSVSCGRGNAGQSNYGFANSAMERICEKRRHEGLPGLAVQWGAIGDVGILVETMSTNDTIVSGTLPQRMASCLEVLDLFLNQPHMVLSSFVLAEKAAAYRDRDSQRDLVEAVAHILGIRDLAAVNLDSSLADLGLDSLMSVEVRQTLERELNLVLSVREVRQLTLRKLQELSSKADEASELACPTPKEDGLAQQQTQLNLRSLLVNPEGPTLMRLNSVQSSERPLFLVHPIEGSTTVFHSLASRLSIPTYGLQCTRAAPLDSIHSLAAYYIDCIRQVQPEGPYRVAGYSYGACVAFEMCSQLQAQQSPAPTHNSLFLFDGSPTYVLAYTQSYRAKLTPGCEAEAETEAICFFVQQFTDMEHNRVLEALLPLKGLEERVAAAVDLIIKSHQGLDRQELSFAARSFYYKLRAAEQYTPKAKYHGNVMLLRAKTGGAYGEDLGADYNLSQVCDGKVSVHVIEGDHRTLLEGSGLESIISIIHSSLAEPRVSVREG
compound,measurement,setting,value
Cc1cccc([N+](=O)[O-])c1C,outcome,[1],inactive
same,outcome,[2],inactive
same,outcome,[3],inactive
same,outcome,[4],inactive
same,outcome,[5],inactive
same,outcome,[6],inactive
same,outcome,[7],inactive
same,outcome,[8],inactive
same,outcome,[9],inactive
C[C@]12C=CC(=O)C=C1CC[C@@H]1[C@@H]2C(=O)C[C@@]2(C)[C@H]1CC[C@]2(O)C(=O)CO,outcome,[10],inactive
same,outcome,[4],inactive
same,outcome,[5],inactive
same,outcome,[11],inactive
same,outcome,[12],inactive
same,outcome,[6],inactive
same,outcome,[7],inactive
CC(C)(C)c1cc(O)c(C(C)(C)C)cc1O,outcome,[1],inactive
same,outcome,[2],inactive
same,outcome,[4],inactive
same,outcome,[5],inactive
same,AC50,[6],81.7 µM (active)
same,AC50,[7],50 µM (active)
same,outcome,[8],inactive
same,outcome,[9],inactive
FC(F)(F)C(F)(F)C(F)(F)C(F)(F)C(F)(F)C(F)(F)CCI,outcome,[2],inactive
same,outcome,[3],inactive
same,outcome,[4],inactive
same,outcome,[5],inactive
same,outcome,[6],inactive
same,outcome,[7],inactive
same,outcome,[8],inactive
same,outcome,[9],inactive
Oc1ccc2c(c1)OC[C@@H](N1CCC(O)(c3ccc(F)cc3)CC1)[C@H]2O,outcome,[2],inactive
same,outcome,[4],inactive
same,outcome,[5],inactive
same,outcome,[13],inactive
same,outcome,[14],inactive
same,outcome,[11],inactive
same,outcome,[15],inactive
same,outcome,[16],inactive
same,outcome,[17],inactive
same,outcome,[12],inactive
same,outcome,[6],inactive
same,outcome,[7],inactive
same,outcome,[9],inactive
